Sampled rows, rich in hits. Any-hit rate of the full collection: about 3.3%.
MazF activator – increases E. coli MazEF RNase cleavage of RNA; FAM/BHQ RNA-DNA oligo cleavage fluorescence, 5 h; AID 504720; activation, % at 20 µM; actives 0.32% (n = 350,000); in the data active means activation above about 50%
Autofluor counter – compound fluorescence in toxin protease inhibitor counterscreen. fluorescence intensity (test concentration not listed). compound autofluorescence counterscreen, microsphere flow cytometry; stronger effect = higher value. AID 624483. actives 3.1% (n = 360,000); in the data active means fluorescence intensity above about 16000; inconclusive means no clear call, values can overlap the other calls
Anthrax LF inh2 – blocks Bacillus anthracis lethal factor protease; P15917; multiplex microsphere protease cleavage assay, LF; inhibition, % at 10 µM; actives 0.12% (n = 360,000); AID 588501
BoNT F protease – inhibitors of Botulinum neurotoxin F light chain protease; Multiplex microsphere protease cleavage assay, flow cytometry; inhibition, % at 10 µM; actives 0.22% (n = 360,000); AID 588497; in the data active means inhibition above about 35%, passing the limit was not always enough; inconclusive means no clear call, values can overlap the other calls
SSB-PriA inh – inhibitors of Klebsiella pneumoniae PriA binding to SSB C-terminal tail. actives 0.6% (n = 430,000). AlphaScreen SSBct-PriA binding, biotinylated peptide. AID 1272365. inhibition, % at 33 µM; in the data active means inhibition mostly above about 37%, no sharp cut-off; inactive means mostly below about 20%
BoNT-A LC inh2 – BoNT A light chain protease inhibition; inhibition, % at 10 µM; AID 588499; multiplex microsphere protease substrate cleavage, flow cytometry; actives 0.17% (n = 360,000)
Hits are given with their value; - = inactive; ? = inconclusive; . = no result shown; ! = not confirmed by another sample. Unless noted, no stated cut-off is given here; in the data, active means inhibition above about 30%; inconclusive means no clear call, values can overlap the other calls; inactive means below that.

SMILES	MazF activator	Autofluor counter	Anthrax LF inh2	BoNT F protease	SSB-PriA inh	BoNT-A LC inh2
O=C(NNC(=O)c1ccncc1)NC1CCCCC1	-	-	-	-	-	-
CS(=O)(=O)N1CCC(C(=O)Nc2cccc(F)c2)CC1	-	-	-	39	-	-
CC(Sc1ccccn1)C(=O)Nc1ccccc1 (configuration not stated)	-	20487	-	-	-	-
COc1cccc(OCCN2CCN(c3ncnc4c3cnn4-c3ccccc3)CC2)c1	-	16922	-	-	-	-
CCN1CCN(Cc2ccc(O)c3ncccc23)CC1	.	.	.	.	123	.
CC[C@@](CNC(=O)c1cccc2ccccc12)(OC)c1ccccc1	.	.	.	.	-	.
COc1ccc(NC(=O)CSc2n[nH]c(N)n2)c([N+](=O)[O-])c1	-	23423	-	-	-	-
CCOC(=O)c1cnc(-n2cc(C)cn2)nc1Nc1ccccc1OCC	-	23982	-	-	-	-
O=C(NC1CCCCC1)N1CCC(c2nc3ccc(Cl)cc3[nH]2)CC1	-	16224	-	-	-	-
O=[N+]([O-])c1nn(-c2cccc(Cl)c2)n(O)c1=NC1CCCCC1	.	.	.	.	90	.
CCCN(CCC)S(=O)(=O)c1ccc(NC(=O)Cc2cccs2)cc1	-	25405	-	-	-	?
O=C1/C(=C\c2ccccc2)CCc2c1[nH]c1ccccc21	-	23509	-	-	-	-
Cc1ccc(-c2nnc3ccc(SCC(=O)Nc4cc(C)on4)nn23)cc1	-	20468	-	-	-	-
COc1cccc(C(=O)N2C[C@H]3C[C@H](C2)c2cccc(=O)n2C3)c1	.	.	.	.	-	.
CCC(=O)Nc1nc(C2CCCCC2)cs1	.	.	.	.	-	.
CCOc1ncccc1C(=O)NCC(c1ccccc1)N(C)C (configuration not stated)	-	-	-	-	-	-
COc1cc(C2NC(=O)NC(c3ccccc3)=C2C(C)=O)ccc1OCC#N (configuration not stated)	-	23457	-	-	-	-
CCCCOc1ccc(C(=O)Nc2ccc(S(=O)(=O)Nc3cc(C)on3)cc2)cc1OC	56	-	-	-	-	-
COc1ccc(OC)c(Nc2nc(CC(=O)Nc3ccc4c(c3)OCCO4)cs2)c1	.	.	.	.	33	.
Cc1nc2c(C(=O)NCCC(C)C)c[nH]n2c(=O)c1Cl	-	-	-	-	-	-
CCCNS(=O)(=O)c1ccc(NC(=O)Cc2cccs2)cc1	-	-	-	?	-	-
CSC1CC2CCC(C1)N2C(=O)c1ccc(OC(F)(F)F)cc1 (configuration not stated)	.	.	.	.	-	.
CCN1C(=O)C(C)(C)COc2cc(NC(=O)c3ccc([N+](=O)[O-])cc3Cl)ccc21	.	.	.	.	-	.
O=S(=O)(NCC(c1cccs1)N1CCc2ccccc21)c1cccs1 (configuration not stated)	.	.	.	.	-	.
COc1cccc2sc(Nc3nc4c(s3)C(=O)CC(C)(C)C4)nc12	.	.	.	.	-	.
SMILES	MazF activator	Autofluor counter	Anthrax LF inh2	BoNT F protease	SSB-PriA inh	BoNT-A LC inh2
C/C=C(\C)CN1CCc2cc(OC)c(OC)cc2C1	-	24105	-	-	-	-
C=CCn1c(CNC(=O)c2ccco2)nnc1SCC(=O)N1c2ccccc2Sc2ccccc21	-	18468	-	-	-	-
Cc1cc2c(n1-c1ccc(Cl)cc1)CC(C)(C)CC2=O	-	19623	-	-	-	-
O=C(Nc1ccc(-c2ccc3nnc(-c4ccccn4)n3n2)cc1)C1CCCC1	.	.	.	.	-	.
Cc1ccc2[nH]c3c(c2c1)CC/C(=C/c1ccccc1)C3=O	-	-	-	-	-	-
O=S(=O)(Cc1ccccc1)N1CCCCC1	-	-	-	-	-	-
CCc1ccc(NC(=O)C(=O)NCC[C@H]2CCCCN2S(=O)(=O)c2c(C)cc(C)cc2C)cc1	.	.	.	.	-	.
CCOC(=O)N1CCN(C(=O)c2ccc(C)c(S(=O)(=O)Nc3cccc(C)c3C)c2)CC1	-	-	-	-	-	?
COc1ccc(C(CNC(=O)c2cccc(S(=O)(=O)Nc3ccccc3OC)c2)N2CCCCC2)cc1 (configuration not stated)	-	-	-	-	-	-
O=C(CNS(=O)(=O)c1ccc(Br)cc1)N1CCOCC1	-	22354	-	-	-	-
COc1ccc(-c2cn3c(CCC(=O)Nc4nc(C)cs4)csc3n2)cc1	.	.	.	.	-	.
COc1ccc(CNC(=O)CN2C(=O)C3CCCN3c3ncc(Cl)cc32)cc1 (configuration not stated)	-	21975	-	-	-	?
CCOC(=O)c1cnc(-n2nc(C)cc2C)[nH]c1=O	-	-	-	-	-	-
O=C(NCc1ccc(-c2nccs2)cc1)c1nc2ccccc2s1	.	.	.	.	-	.

Screening results: PubChem BioAssay, several laboratories
